# TIM10 inh – growth inhibitors of isogenic TIM10 control yeast, primary screen, counter-screen for tim10-1 yeast inhibitor project, luminescence, uHTS | S. cerevisiae TIM10 strain growth, BacTiter-Glo luminescence, 24 h | inhibition, % at 10 µM | 1.4% of 330,000 active | AID 463195, 2010;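 active = inhibition of 40% or more at the single tested concentration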;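 also: wild-type TIM10 isogenic control strain grown at permissive 25 °C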
# Rce1 inhib – yeast Rce1p protease inhibitors, primary screen, biochemical, fluorescence, cell-free homogeneous | 0.27% of 290,000 active | CAAX prenyl protease 2 (Saccharomyces cerevisiae (strain ATCC 204508 / S288c)), Q03530 | calls only | yeast membranes, quenched prenylated peptide cleavage fluorescence;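 active = fall in fluorescence gain of 50% or more versus controls, with final raw signal at or below 3038400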;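 also: plate controls were neutral control wells for no effect and wells lacking membranes for full effect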
# Target sequence (Q03530 whole entry, looked up): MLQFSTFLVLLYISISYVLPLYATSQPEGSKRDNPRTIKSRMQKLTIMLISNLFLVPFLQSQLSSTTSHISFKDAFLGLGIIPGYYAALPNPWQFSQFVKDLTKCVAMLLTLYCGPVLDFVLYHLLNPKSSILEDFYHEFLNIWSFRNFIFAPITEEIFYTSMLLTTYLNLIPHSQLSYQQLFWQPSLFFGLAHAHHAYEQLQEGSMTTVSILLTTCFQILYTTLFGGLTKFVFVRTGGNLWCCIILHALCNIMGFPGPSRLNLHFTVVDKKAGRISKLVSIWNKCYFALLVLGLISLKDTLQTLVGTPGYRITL
# tim10-1 inh – growth inhibitors of tim10-1 mutant yeast, primary screen, luminescence, uHTS. S. cerevisiae tim10-1 ts strain growth, BacTiter-Glo, 24 h. inhibition, % at 20 µM. 2.2% of 330,000 active. AID 463190, 2010;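 active = inhibition of at least 40%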;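 also: mutant grown at 25 °C; 0% = DMSO wells with yeast and 100% = wells holding no yeast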
# PfHsp90 yeast 2 – growth inhibition of PfHsp90-expressing yeast, primary screen, antimalarial PfHsp90 inhibitor project, S. cerevisiae, BacTiter-Glo luminescence, single point, set 2; AID 504621, 2011; BacTiter-Glo ATP, 48 h; yeast lacking PDR1 and PDR3 efflux regulators; inhibition, % at 9.4 µM; 0.32% of 310,000 active;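 active = every replicate shows inhibition above about 80%, whatever the replicate mean, limit read from the data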;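 also: 0% = DMSO neutral controls and 100% = 20 µM radicicol positive controls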
# tim23-1 inh – growth inhibitors of tim23-1 mutant yeast, primary screen, luminescence, uHTS; S. cerevisiae tim23-1 growth, BacTiter-Glo luminescence, 24 h; inhibition, % at 20 µM; 1.3% of 330,000 active; AID 463212, 2010;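 active = growth inhibition of the mutant yeast at or above 50%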;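 also: temperature-sensitive mutant grown at 25 °C; plate controls were DMSO-treated mutant yeast for no effect and medium wells lacking yeast for full effect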
# tim10-1 conf – growth inhibitors of tim10-1 mutant yeast, confirmation, single concentration, luminescence, S. cerevisiae; shares compounds with tim10-1 inh; S. cerevisiae tim10-1 ts strain growth, BacTiter-Glo, 24 h; inhibition, % at 20 µM; 56% of 7,400 active; AID 463213, 2010;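 active = inhibition of yeast growth at or above a set limit in either of two repeat tests at 20 µM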;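 also: tim10-1 mutant grown at permissive 25 °C to find synthetic lethal compounds; 0% = DMSO yeast wells and 100% = medium wells without yeast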
# tim10 confirm – growth inhibitors of wild-type TIM10 yeast, confirmation, counter-screen for tim10-1 synthetic lethality project, single concentration, luminescence, S. cerevisiae | shares compounds with TIM10 inh | S. cerevisiae tim10 strain growth, BacTiter-Glo luminescence, 24 h | inhibition, % at 10 µM | 63% of 4,600 active | AID 463215, 2010;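 active = inhibition of yeast growth at or above a set limit in either of two replicates at 10 µM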;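 also: this counterscreen used the strain with wild-type TIM10; 0% = yeast with DMSO and 100% = medium wells lacking yeast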
# tim23-1 confirm – tim23-1 mutant yeast growth inhibitors, confirmation, luminescence, single concentration. inhibition, % at 20 µM. shares compounds with tim23-1 inh. S. cerevisiae tim23-1 growth, BacTiter-Glo luminescence, 24 h. 83% of 4,400 active. AID 463218, 2010;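 active = inhibition above about 39% in either of two replicate wells at 20 µM, limit read from the data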;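 also: temperature-sensitive tim23-1 mutant grown at 25 °C; 0% = DMSO wells with yeast and 100% = medium wells without yeast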
# The depositor's hits bear a star; i = inactive; . = no result given. An excerpt weighted towards active compounds, which were near 3.7% of everything screened.
SMILES,TIM10 inh,Rce1 inhib,tim10-1 inh,PfHsp90 yeast 2,tim23-1 inh,tim10-1 conf,tim10 confirm,tim23-1 confirm
Cc1cccc(-c2c(NC(=O)c3ccco3)oc3c(C)cccc3c2=O)c1,-4.4,i,20.2,11.9,17.1,.,.,.
O=C(N/N=C/c1cc(Cl)ccc1O)c1ccccc1Br,53.7*,i,41.7*,-3.9,65.5*,11.8,32.5*,59.2*
C=CC[n+]1c(-c2ccc(Cl)cc2Cl)csc1Nc1ccc(NC(C)=O)cc1,36.8,i,59.5*,-9.8,66.7*,58.5*,.,78.5*
CCCCOC(=O)n1c(=O)oc2cc(S(=O)(=O)N3CCCCC3)ccc21,43.3*,i,40.1*,10.5,51.6*,39.1*,22.6,55.2*
CCCCNCc1ccc(OCc2ccc(Cl)nc2)c(OC)c1,-7.9,i,3.2,3.0,20.4,.,.,.
COc1c2ccccc2nc2ccccc12,-14.0,i,-57.0,21.7,8.7,.,.,.
Cc1cc(S(=O)(=O)NC2CC(C)(C)NC(C)(C)C2)c(Cl)cc1Cl,-14.1,i,-33.2,3.5,-4.5,.,.,.
Cc1ccc(C2C3=C(CC(C)(C)CC3=O)N=C3c4ccccc4C(=O)C32)cc1 (configuration not stated),16.8,i,19.9,-12.1,27.9,.,.,.
Cc1cc(N2CCOCC2)ccc1/C=C1\NC(=O)N(Cc2ccccc2)C1=O,18.3,i,31.6,.,-2.4,.,.,.
CCN1/C(=C/C(C)=C/c2sc3ccccc3[n+]2CC)Sc2ccccc21,78.9*,i,80.2*,71.6,82.3*,75.5*,88.0*,81.5*
O=c1c2cc(Cl)ccc2nc(-c2ccccc2)n1O,14.6,i,48.2*,11.8,59.5*,5.8,.,63.7*
COCC(=O)Nc1cc(C)cn(Cc2c(F)cccc2Cl)c1=O,-10.8,i,4.7,-9.5,0.8,.,.,.
O=[N+]([O-])c1ccc(/C=N/Nc2nc(N3CCCCC3)nc(N3CCCCC3)n2)o1,47.8*,i,55.2*,.,50.0*,45.8*,20.9,44.1*
Cc1ccc(C(=O)CSC2=C(C#N)C(c3ccco3)C3=C(CC(C)(C)CC3=O)N2)cc1 (configuration not stated),16.3,i,29.8,-7.8,24.3,.,.,.
CC1=C/C(=C\c2ccc3c(c2)OCO3)C(=O)S1,46.0*,i,48.0*,-2.1,53.2*,39.4*,39.8*,20.4
COc1ccc(N(C(=O)c2snc(C(N)=O)c2N)C(C(=O)NC2CCCC2)c2ccc(F)cc2)c(OC)c1 (configuration not stated),-4.3,i,-7.9,-6.4,-18.6,.,.,.
CCOc1ccc(Cc2c(C)[nH]c3ccc(C(=O)O)cc3c2=S)cc1,3.1,i,2.1,11.1,13.6,.,.,.
CCc1c(O)nc(SCc2ccccc2)n(C(C)CC)c1=O (configuration not stated),37.0,i,40.7*,13.4,51.7*,44.8*,.,47.8*
CC(C)N1CCN(Cc2ccc(-c3ccccc3)cc2)CC1CCO (configuration not stated),1.4,i,-1.8,-13.8,-4.1,.,.,.
CCOC(=O)CNC(=O)CSc1nnc(-c2c[nH]c3ccccc23)n1CC,13.8,i,6.3,4.8,17.3,.,.,.
COc1ccc(OC)c(C(c2nnnn2C2CCCC2)N2CCc3ccccc3C2)c1 (configuration not stated),36.0,i,42.0*,-2.4,52.3*,38.5*,.,42.1*
N#Cc1cc(-c2ccccc2)[nH]c1-c1nccc2ccccc12,23.0,i,41.6*,-29.5,50.8*,18.0,.,44.4*
COc1ccc(S(=O)(=O)NCc2ccc(C)cc2)cc1,16.4,i,47.8*,-23.5,56.2*,22.9,.,43.4*
COc1ccc(/C=C/C(=O)c2cc(F)ccc2OC(=O)c2ccc(OC)c(OC)c2)cc1OC,53.6*,i,50.3*,5.5,52.4*,45.8*,28.6,55.9*
O=C1/C(=C/c2ccccn2)COc2ccccc21,64.0*,i,53.6*,19.5,76.2*,67.5*,75.3*,71.9*
SMILES,TIM10 inh,Rce1 inhib,tim10-1 inh,PfHsp90 yeast 2,tim23-1 inh,tim10-1 conf,tim10 confirm,tim23-1 confirm
O=C(NC1CCCC1)c1cccc(Cl)c1,-2.2,i,-10.0,9.4,8.5,.,.,.
O=C(/C=C/c1ccccc1Cl)c1ccc(O)cc1,38.2,i,40.2*,110.3*,63.2*,28.9,.,59.3*
N/C(=N\OC(=O)c1cc(-c2ccccc2)nc2ccccc12)c1ccc(Cl)cc1,89.1*,i,59.1*,-1.3,69.8*,44.2*,86.6*,42.3*
O=C(NCCc1c[nH]c2ccccc12)C(=O)Nc1cc2c3c(c1)CC(=O)N3CCC2,5.8,i,19.1,.,9.9,.,.,.
Cc1ccc(S(=O)(=O)CC(=O)c2cc3cccc(C)c3oc2=O)cc1,1.4,i,42.0*,-32.2,52.8*,-23.2,.,31.9
N/C(=N\OC(=O)/C=C/c1ccccc1)c1ccncc1,13.4,i,11.6,-6.2,6.9,.,.,.
COc1ccc(/C(N)=N/OC(=O)c2ccco2)cc1,9.6,i,2.8,33.4,11.5,.,.,.
CCOc1ccc(/C=N/NC(=O)c2[nH]ncc2Br)c(O)c1,59.1*,.,52.3*,6.1,78.0*,30.1*,37.2*,78.3*
CCC(C)c1nc2ccsc2c(N2CCOC2=O)c1-c1ccccc1 (configuration not stated),-12.3,i,-6.8,8.2,-0.1,.,.,.
Cc1cccc(/C=C/c2onc(C)c2[N+](=O)[O-])n1,67.9*,i,64.1*,.,84.5*,61.2*,77.7*,70.6*
Cc1sc(NC(=O)c2ccccc2)c(C(c2ccc(Cl)cc2)N2CCN(CCO)CC2)c1C (configuration not stated),30.0,i,41.9*,10.8,51.6*,34.8*,.,41.5*
CC(C)(C)C(=O)/C(=C/c1ccc(Cl)cc1)n1cncn1,37.1,i,50.8*,-21.6,51.9*,35.0*,.,34.3
N/C(=N\OC(=O)c1cc(-c2ccccc2)nc2ccccc12)c1cccnc1,71.1*,i,52.1*,-5.6,80.2*,66.5*,77.3*,29.8
Cc1ccc(C(C[N+](=O)[O-])n2nc(C)cc2C)cc1 (configuration not stated),22.5,.,52.6*,7.5,80.1*,35.8*,.,72.7*
Nc1ccc(NC(=O)c2cccs2)cc1,-6.1,i,-20.4,-0.7,4.9,.,.,.
Cc1ccc(NC(=O)c2cc3c(s2)CCCC3)cc1S(=O)(=O)Nc1ccccc1Cl,14.9,i,27.3,-0.4,34.5,.,.,.

# Screening results as filed in PubChem BioAssay.
